Measurements: PubChem BioAssay (NCI)
The panel holds about 83,000 compounds, 20% with a hit somewhere; the sample as a whole holds those more often.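 Cells were grown in 96-well plates and exposed to the test compound at a single concentration for 48 hours; results are reported as percent growth, with values below 10 considered active.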 Values without a mark were called inactive. The source made the active and inactive calls.

Experiments:
Test in all cases: NCI-60 one-dose screen, 48 h (100 = growth as untreated, 0 = no growth, -100 = all killed)
Conditions in all cases: 10 µM
HT29 colon = system: HT29 colon
SNB-75 CNS = system: SNB-75 CNS
SNB-19 CNS = system: SNB-19 CNS
U251 CNS = system: U251 CNS
PC-3 prostate = system: PC-3 prostate
SK-MEL-5 melanoma = system: SK-MEL-5 melanoma
UACC-62 melanoma = system: UACC-62 melanoma
LOX IMVI melanoma = system: LOX IMVI melanoma
SK-MEL-2 melanoma = system: SK-MEL-2 melanoma
SK-MEL-28 melanoma = system: SK-MEL-28 melanoma

SMILES	growth (HT29 colon)	growth (SNB-75 CNS)	growth (SNB-19 CNS)	growth (U251 CNS)	growth (PC-3 prostate)	growth (SK-MEL-5 melanoma)	growth (UACC-62 melanoma)	growth (LOX IMVI melanoma)	growth (SK-MEL-2 melanoma)	growth (SK-MEL-28 melanoma) [%]
O=C(C[n+]1ccccc1)c1ccc2ccccc2c1	92%	75.1%	99.5%	95.3%	87.8%	102%	96%	99.8%	112%	
O=C(CCCCCCC(=O)Nc1cccnc1)NO	13.2%	-13.5% (active)	68.1%	42.2%	26.3%	15.3%	25.3%	62.4%	28.8%	
Cc1cccc2c(NCCN(C)C)c3cccc(C(=O)NCCN(C)C)c3nc12	-43.7% (active)	-24.7% (active)	14.5%	-43% (active)	-31% (active)	3.71% (active)	20.8%	-61.9% (active)	-6.23% (active)	
COc1ccc(N2C(=O)C3c4[nH]c5ccc(OCc6ccccc6)cc5c4C4CCC(C(C)C)CC4C3C2=O)cc1 (configuration not stated)	89.3%	31.3%	104%	18.8%	88.3%	99.5%	94.2%	90.1%	101%	
N#Cc1cccc(OCc2nc(N)nc(N)c2-c2ccc(Cl)c(Cl)c2)c1	9.63% (active)	51.7%	47.1%	22%	27.5%	22.4%	22.7%	15.5%	42.8%	53.4
CN(C)CCS(=O)(=O)CCN(C)C	109%	110%	103%	104%	102%	98.7%	97.8%	105%	106%	108
Nc1ncn(C2OC(CO)C(O)C2O)c(=O)n1 (configuration not stated)	6.45% (active)	-32.7% (active)	17.2%	5.19% (active)	-30.7% (active)	25.5%	-8.83% (active)	-33.7% (active)	-21.2% (active)	
CCN(CCCCCCN1CC(=O)N(CCCCCCN(CC)Cc2ccccc2OC)CC1=O)Cc1ccccc1OC	20%	76.6%	94.8%	88.8%	77.1%	90.9%	104%	85.8%	63.4%	
COc1cc([C@@H]2c3cc4c(cc3C(Br)[C@H]3COC(=O)[C@H]23)OCO4)cc(OC)c1OC (some centres not stated)	-10.4% (active)	9.76% (active)	-32.3% (active)	1.29% (active)	0.631% (active)	-64.9% (active)	14.1%	23.8%	7.95% (active)	
CCCC1(CC(=O)O)OCCc2c1[nH]c1ccccc21 (configuration not stated)	110%	65.8%	128%	108%	91.7%	100%	93.2%	108%	114%	
